For 24 compounds, Potency, activity change, negative = inhibition and max response results are on record in PubChem BioAssay (NCATS).

Experiment [1] addresses Cytochrome P450 3A4 (Homo sapiens) (UniProt P08684). Description: qHTS Assay for Inhibitors and Substrates of Cytochrome P450 3A4 (AID 884). Note: % is set by controls: 0 for no effect and ±100 for the full control effect; nearly all actives have a fitted effect of over 50% in size. The procedure, abridged:
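20 nM human CYP3A4 with 25 uM Luciferin-PPXE (at KM) in 200 mM KPO4, preincubated 10 min with compound; NADPH regeneration started a 60 min RT reaction. Luciferin detected by luminescence, normalized to 57 uM ketoconazole as full inhibition.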
On the technique in general: In qHTS, concentration-response curves come from the screen itself.

The nature of experiment [2]: Confirmation and Secondary Assay for Modulators of Hemoglobin Beta Chain Splicing at IVS2 705 locus (AID 930).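 Note: HeLa cells stably expressing the EGFP-705 splicing reporter; % of control where 0% means no effect.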 The procedure, abridged: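 Restored EGFP fluorescence after 2-day compound exposure reports splicing correction in IVS2-705 EGFP reporter HeLa cells; positive control was 500 nM splice-blocking PNA oligo. Signal measured as well total peak GFP intensity (488 nm excitation).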

Experiment [3] in a line: qHTS Assay for Lipid Storage Modulators (AID 1519; calls by dose curve; for activity change, negative = inhibition: % is set by controls: 0 for no effect and ±100 for the full control effect). The note with it: Drosophila S3 cells, BODIPY lipid droplet/cell ratio, laser cytometry, cells loaded with oleic acid; for activity change, negative = inhibition: at 57.5 µM (top of the series). The procedure, abridged: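 Cells seeded at 5,000 per well were treated with compounds over a concentration series and loaded with oleic acid (400 uM, as added). Lipid droplet fluorescence (488 nm excitation, 500-530 nm channel) was read by laser-scanning cytometry and normalized to 20 uM Triacsin C.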

Experiment [4] deals with Ubiquitin carboxyl-terminal hydrolase 1 (Homo sapiens) (UniProt O94782). Description: Inhibitors of USP1/UAF1: Pilot qHTS (AID 504865).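 Note: rhodamine fluorescence freed from ubiquitin-rhodamine substrate followed over time; top concentration of the series differs between compounds; % is set by controls: 0 for no effect and ±100 for the full control effect; nearly all actives have a fitted effect of over 35% in size.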 The procedure, abridged:
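Deubiquitinase activity followed as kinetic rhodamine fluorescence release from 150 nM Ub-Rho. 1 nM USP1/UAF1 with compound, after 15 min room-temperature preincubation, in HEPES pH 7.8 buffer containing TCEP, EDTA, BSA and Tween-20.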

Experiment [5] in a line: Confirmation and Secondary Assay for Modulators of Hemoglobin Beta Chain Splicing at IVS2 654 locus (AID 910).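 Note: HeLa cells stably carrying EGFP split by mutant beta-globin IVS2-654 intron; % of control where 0% means no effect.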 The procedure, abridged: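 HeLa cells stably expressing EGFP interrupted by β-globin IVS2-654 intron, seeded overnight in Opti-MEM/2% FCS, then treated 2 days at 37 °C. Restored splicing read as total peak GFP intensity per well by laser scanning cytometry (488 nm excitation, 500–520 nm emission); 500 nM antisense PNA as control.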

The target in experiment [6] is Cytochrome P450 3A4 (Homo sapiens) (UniProt P08684). Description: qHTS Assay for Activators of Cytochrome P450 3A4 (AID 885). Note: nearly all actives have a fitted effect of over 65% in size. The essentials:
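Quantitative HTS format: compounds preincubated with 20nM human CYP3A4 and Luciferin-PPXE substrate at KM, reaction started by NADPH regeneration, stopped after 60 min, luciferase luminescence read 20 min later.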

Where [7] appears, read: measured here: cell count channel max response.
The mark [8] stands for this setting: measured here: lipid channel max response.

Each structure is given as a SMILES string. Results filed as inconclusive are left out. Calls of active or inactive are those of the source. Unless noted, calls come from the whole dose curve; as a rule, active = well fitted curve in the direction sought with a large enough effect; inconclusive = small, poorly fitted or top-dose-only effect, or another doubt; inactive = no such curve, though single readings can be large; an effect the other way counts as inactive or inconclusive.

Ubiquitin carboxyl-terminal hydrolase 1 (Homo sapiens), sequence (O94782 whole entry, looked up): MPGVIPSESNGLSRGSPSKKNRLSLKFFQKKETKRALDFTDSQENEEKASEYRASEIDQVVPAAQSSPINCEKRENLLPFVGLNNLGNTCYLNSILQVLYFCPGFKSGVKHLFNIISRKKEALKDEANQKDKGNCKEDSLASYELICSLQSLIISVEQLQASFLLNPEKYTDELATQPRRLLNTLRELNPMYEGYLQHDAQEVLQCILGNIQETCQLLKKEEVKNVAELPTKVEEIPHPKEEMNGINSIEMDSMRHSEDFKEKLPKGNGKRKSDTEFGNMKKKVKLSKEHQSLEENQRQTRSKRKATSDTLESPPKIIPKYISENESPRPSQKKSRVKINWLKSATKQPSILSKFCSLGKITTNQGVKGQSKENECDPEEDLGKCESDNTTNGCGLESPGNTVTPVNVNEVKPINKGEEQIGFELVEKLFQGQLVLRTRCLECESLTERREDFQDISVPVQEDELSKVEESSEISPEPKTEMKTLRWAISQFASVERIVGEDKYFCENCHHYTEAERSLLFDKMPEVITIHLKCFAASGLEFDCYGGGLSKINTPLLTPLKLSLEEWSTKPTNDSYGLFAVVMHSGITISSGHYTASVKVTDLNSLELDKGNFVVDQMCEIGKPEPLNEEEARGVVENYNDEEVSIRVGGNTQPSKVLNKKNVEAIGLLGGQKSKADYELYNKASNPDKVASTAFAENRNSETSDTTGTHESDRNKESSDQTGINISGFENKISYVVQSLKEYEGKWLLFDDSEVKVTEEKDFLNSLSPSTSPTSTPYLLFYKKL
Cytochrome P450 3A4 (Homo sapiens), sequence (P08684 whole entry, looked up): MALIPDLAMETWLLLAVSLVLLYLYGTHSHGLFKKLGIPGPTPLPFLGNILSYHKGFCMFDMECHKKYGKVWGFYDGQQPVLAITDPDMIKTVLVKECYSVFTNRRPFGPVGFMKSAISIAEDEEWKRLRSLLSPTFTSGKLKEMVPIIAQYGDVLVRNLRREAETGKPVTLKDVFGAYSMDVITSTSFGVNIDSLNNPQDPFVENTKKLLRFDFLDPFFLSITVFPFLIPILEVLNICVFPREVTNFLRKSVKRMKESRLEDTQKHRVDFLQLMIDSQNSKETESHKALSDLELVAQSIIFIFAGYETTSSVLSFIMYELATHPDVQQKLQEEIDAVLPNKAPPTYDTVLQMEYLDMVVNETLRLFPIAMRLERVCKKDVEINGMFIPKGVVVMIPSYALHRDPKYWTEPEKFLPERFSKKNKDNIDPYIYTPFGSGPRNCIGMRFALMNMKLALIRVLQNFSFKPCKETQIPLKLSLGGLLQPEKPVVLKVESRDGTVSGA

As to `CCC(C(=O)O)c1ccccc1` (stereo not drawn), the Potency result in experiment [1], in experiment [2] and in experiment [4] was “inactive” each time. The activity change, negative = inhibition in experiment [3] is 0.321% (inactive). Also, the results for the max response in experiment [3] (setting [7]) and in experiment [3] (setting [8]) were 8.63% and 10.3%, respectively.

Take `O=c1cc(-c2ccccc2)oc2cc(O)c(O)cc12`: the Potency result in experiment [1], in experiment [2] and in experiment [4] was “inactive” each time. In addition, the activity change, negative = inhibition in experiment [3] was -1.09% (inactive). Further, the max response in experiment [3] (setting [7]) was -7.11%; in experiment [3] (setting [8]) it was -6.23%.

Regarding `Nc1nc2c(nc(Br)n2C2CC(O)C(CO)O2)c(=O)[nH]1` (stereo not drawn), the Potency entry in experiment [1], in experiment [5], in experiment [2] and in experiment [4] was “inactive” in each case. Moreover, the activity change, negative = inhibition in experiment [3] is 3.88% (inactive). For the same compound, the results for the max response in experiment [3] (setting [7]) and in experiment [3] (setting [8]) were 4.93% and 9.77%, respectively.

For `COc1cc2c(cc1O)C(Cc1ccc(O)cc1)[N+](C)(C)CC2` (stereo not drawn), the Potency result in experiment [1], in experiment [5], in experiment [2] and in experiment [4] was “inactive” in each case. In addition, the activity change, negative = inhibition in experiment [3] is 12.6% (inactive). For the same compound, the max response was found to be 6.75% in experiment [3] (setting [7]) and 22.8% in experiment [3] (setting [8]).

In the case of `CC(=O)OCC(=O)[C@@]1(O)CCC2C3CCC4=CC(=O)CC[C@]4(C)C3C(O)C[C@]21C` (stereo partly drawn), the Potency result in experiment [1], in experiment [2] and in experiment [4] was “inactive” throughout. Further, the activity change, negative = inhibition in experiment [3] was 7.11% (inactive). In addition, the max response in experiment [3] (setting [7]) was determined as 10.3%; in experiment [3] (setting [8]) it was 18.3%.

In the case of `C=CCSCC(N)C(=O)O` (stereo not drawn), the Potency entry in experiment [1], in experiment [2] and in experiment [4] was “inactive” throughout. Besides, the activity change, negative = inhibition in experiment [3] was 7.56% (inactive). Also, the values for the max response in experiment [3] (setting [7]) and in experiment [3] (setting [8]) were 17.4% and 25.7%, respectively.

For `O=C(Cc1ccccc1)NO`, the Potency result in experiment [1], in experiment [5], in experiment [2] and in experiment [4] was “inactive” throughout. Also, the activity change, negative = inhibition in experiment [3] was 4.41% (inactive). Further, the max response in experiment [3] (setting [7]) was 2.32%; in experiment [3] (setting [8]), 5.58%.

`CC(=O)/C=C\C1[C@]2(C)CCCC(C)(C)C2CC[C@@]1(C)O` (stereo partly drawn): the Potency result in experiment [1], in experiment [5], in experiment [2] and in experiment [4] was “inactive” in each case. Also, in experiment [3], the activity change, negative = inhibition is 3.07% (inactive). For the same compound, the max response in experiment [3] (setting [7]) is -10.9%; in experiment [3] (setting [8]) it was -8.32%.

Regarding `CC12CCC3C(=CCc4cc(O)ccc43)C1CCC2=O` (stereo not drawn), the Potency entry in experiment [6], in experiment [5], in experiment [2] and in experiment [4] was “inactive” each time. Also, in experiment [3], the activity change, negative = inhibition was 5.72% (inactive). For the same compound, the max response is -12.9% in experiment [3] (setting [7]) and -6.28% in experiment [3] (setting [8]).

As to `Cn1nnnc1SCC1=C(C(=O)O)N2C(=O)C(NC(=O)C(OC=O)c3ccccc3)C2SC1` (stereo not drawn), the Potency result in experiment [1], in experiment [5], in experiment [2] and in experiment [4] was “inactive” throughout. Also, in experiment [3], the activity change, negative = inhibition is 4.18% (inactive). The max response in experiment [3] (setting [7]) is 15%; in experiment [3] (setting [8]), 24.5%.

With `CC(=O)OC/C=C(\C)CC/C=C(\C)CC/C=C(\C)CC/C=C(\C)CC/C=C(\C)CC/C=C(\C)CC/C=C(\C)CC/C=C(\C)CCC=C(C)C`, the Potency result in experiment [1], in experiment [5], in experiment [2] and in experiment [4] was “inactive” throughout. Further, in experiment [3], the activity change, negative = inhibition is 1.76% (inactive). The max response in experiment [3] (setting [7]) came to 7.11%; in experiment [3] (setting [8]), 8.78%.

Consider `COC(=O)CC1C(C)(C)C(OC(C)=O)C2CC3=C4CC(=O)OC(c5ccoc5)[C@]4(C)CCC3[C@@]1(C)C2=O` (stereo partly drawn), for which the Potency result in experiment [6], in experiment [5], in experiment [2] and in experiment [4] was “inactive” throughout. Besides, the activity change, negative = inhibition in experiment [3] is -5.96% (inactive). Further, the max response in experiment [3] (setting [7]) was 14.6%; in experiment [3] (setting [8]), 10%.

For `CNC1C(O)C(O)C(CO)O[C@H]1OC1C(O[C@@H]2C(O)C(O)[C@@H](N=C(N)N)C(O)C2N=C(N)N)OC(C)[C@]1(O)C=O` (stereo partly drawn), the Potency result in experiment [1], in experiment [2] and in experiment [4] was “inactive” throughout. Besides, the activity change, negative = inhibition in experiment [3] was 11.1% (inactive). For the same compound, the max response in experiment [3] (setting [7]) is 10.8%; in experiment [3] (setting [8]) it was 24.1%.

Regarding `CC1(C)C[C@@H]2C(=O)CCC3O[C@@]3(C)CCC21` (stereo partly drawn), the Potency result in experiment [6], in experiment [5], in experiment [2] and in experiment [4] was “inactive” each time. Also, the activity change, negative = inhibition in experiment [3] was 3.76% (inactive). Further, the max response in experiment [3] (setting [7]) came to 20.7%; in experiment [3] (setting [8]), 26.4%.

Turning to `O=C(/C=C/c1ccccc1)c1ccc(O)cc1`, the Potency result in experiment [6], in experiment [5], in experiment [2] and in experiment [4] was “inactive” throughout. For the same compound, the activity change, negative = inhibition in experiment [3] was 4.07% (inactive). For the same compound, the max response is -2.42% in experiment [3] (setting [7]) and 2.04% in experiment [3] (setting [8]).

On to `CC1(C)CC2C1CCC1(C)OC1CCC2(C)O` (stereo not drawn), for which the Potency result in experiment [6], in experiment [5], in experiment [2] and in experiment [4] was “inactive” throughout. In addition, in experiment [3], the activity change, negative = inhibition was -2.16% (inactive). Moreover, the max response is -0.415% in experiment [3] (setting [7]) and 2.87% in experiment [3] (setting [8]).

With `CC(Oc1ccccc1)C(=O)NC1C(=O)N2C(C(=O)O)C(C)(C)S[C@@H]12` (stereo partly drawn), the Potency entry in experiment [6], in experiment [5], in experiment [2] and in experiment [4] was “inactive” each time. Further, the activity change, negative = inhibition in experiment [3] was 7.31% (inactive). Also, the max response in experiment [3] (setting [7]) stood at 11.7%; in experiment [3] (setting [8]) it was 21.7%.

Consider `CC1(C)CC2C1CCC1(C)OC2(C)CCC1O` (stereo not drawn), for which the Potency result in experiment [6], in experiment [5], in experiment [2] and in experiment [4] was “inactive” throughout. The activity change, negative = inhibition in experiment [3] was 2.02% (inactive). Also, the values for the max response in experiment [3] (setting [7]) and in experiment [3] (setting [8]) were 12.1% and 15.9%, respectively.

For the compound `CC1(C)CCC2(C(=O)O)CC[C@]3(C)C(=CCC4[C@]5(C)CCC(O)C(C)(C)C5C(O)C[C@]43C)C2C1` (stereo partly drawn), the Potency result in experiment [6], in experiment [5], in experiment [2] and in experiment [4] was “inactive” throughout. The activity change, negative = inhibition in experiment [3] was 10.3% (inactive). Further, the max response in experiment [3] (setting [7]) came to 9.57%; in experiment [3] (setting [8]) it was 24.8%.

`CC1(C)CC[C@]2(C(=O)O)CC[C@@]3(C)C(=CCC4[C@@]5(C)CCC(O)[C@@](C)(CO)C5CC[C@@]43C)C2C1` (stereo partly drawn): the Potency result in experiment [6], in experiment [5], in experiment [2] and in experiment [4] was “inactive” each time. In addition, the activity change, negative = inhibition in experiment [3] was 1.32% (inactive). The max response turned out to be 5.6% in experiment [3] (setting [7]) and 17.6% in experiment [3] (setting [8]).

In the case of `COc1ccc(-c2oc3cc(O[C@@H]4OC(CO)C(O)C(O)C4O)c(OC)c(O)c3c(=O)c2OC)cc1O` (stereo partly drawn), the Potency entry in experiment [6], in experiment [5], in experiment [2] and in experiment [4] was “inactive” in each case. Besides, in experiment [3], the activity change, negative = inhibition was 2.95% (inactive). In addition, the max response in experiment [3] (setting [7]) is -7.2%; in experiment [3] (setting [8]), -6.13%.

Regarding `CC(=O)OC1CC(OC(C)=O)[C@]2(C)C(CC(=O)[C@]3(C)C2CC[C@@]2(C)C(C(=O)O)OC(=O)C4OC423)C1(C)C` (stereo partly drawn), the Potency result in experiment [6], in experiment [5], in experiment [2] and in experiment [4] was “inactive” each time. In experiment [3], the activity change, negative = inhibition was 3.41% (inactive). Besides, the max response in experiment [3] (setting [7]) turned out to be 10.8%; in experiment [3] (setting [8]), 15.4%.

For `O=c1c(O)c(-c2ccccc2)oc2cccc(O)c12`, the Potency result in experiment [6], in experiment [5], in experiment [2] and in experiment [4] was “inactive” each time. In experiment [3], the activity change, negative = inhibition was 9.45% (inactive). Moreover, the max response turned out to be 9.77% in experiment [3] (setting [7]) and 18.2% in experiment [3] (setting [8]).

As to `COc1cc(O)cc(OC)c1OC`, the Potency entry in experiment [6], in experiment [5], in experiment [2] and in experiment [4] was “inactive” each time. Moreover, the activity change, negative = inhibition in experiment [3] is 1.28% (inactive). For the same compound, the max response is -14% in experiment [3] (setting [7]) and -12.4% in experiment [3] (setting [8]).
